In PubChem BioAssay AID720697 (Broad Institute, 2013):
Measured potencies and affinities stand elsewhere. Results filed as inconclusive are left out. Active and inactive are the calls of the source.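 The calls were made as follows: active = signal loss with fitted half-maximal concentration at or below twice the top valid tested dose in every test run; inconclusive = runs disagree, flat 30 to 70% signal loss, or poor fit; inactive = all runs flat, opposite direction, or potency beyond limit.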

Assay: general mammalian cell viability loss – inhibitor set, cherry-pick, set 2, cytotoxicity control for miR-122 modulator project, dose response (AID 720697);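 also: 0% = median of neutral control wells and -100% = MG132 positive control wells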
Settings: HEK293T viability, CellTiter-Glo luminescence, 48 h; series mostly up to 26 µM; activity change, negative = cytotoxicity: at the top concentration
In the case of `CNC(=O)C[C@H]1CC[C@@H]2[C@@H](COc3ccc(NC(=O)c4cccc(OC)c4)cc3C(=O)N2C)O1`, the “activity change, negative = cytotoxicity” value is reported as 125% (inactive).
For `CCCNC(=O)N1[C@H](CNC(C)=O)[C@H](c2ccc(C3=CCCC3)cc2)[C@@H]1CO`, the “activity change, negative = cytotoxicity” value was 139% (inactive).
In the case of `COc1cccc(C(=O)Nc2ccc3c(c2)C(=O)N(C)[C@H]2CC[C@H](CC(=O)NCc4ccc(F)cc4)O[C@H]2CO3)c1`, the “activity change, negative = cytotoxicity” value is reported as -30% (inactive).
For `COc1ccc2[nH]c(=O)c(COC(=O)c3ccco3)cc2c1`, the “activity change, negative = cytotoxicity” value was 18% (inactive).
With `COC(=O)C[C@H]1CC[C@@H]2[C@H](COc3ccc(NC(=O)c4cccs4)cc3C(=O)N2C)O1` the “activity change, negative = cytotoxicity” value was 118% (inactive).
For `CO[C@H]1CN(C)C(=O)c2ccc(NS(C)(=O)=O)cc2OC[C@H](C)N(C(=O)CN(C)C)C[C@H]1C`, the “activity change, negative = cytotoxicity” value was 100% (inactive).
For `Cc1ccccc1-c1ccc2c(c1)O[C@@H](CN(C)C(=O)Nc1ccc(F)cc1)[C@@H](C)CN([C@@H](C)CO)S2(=O)=O`, the “activity change, negative = cytotoxicity” value was 66.7% (inactive).
For `CN1C(=O)c2cc(NC(=O)c3cccc(F)c3)ccc2OC[C@@H]2O[C@@H](CC(=O)O)CC[C@@H]21`, the “activity change, negative = cytotoxicity” value was 30.4% [at 23.5 µM] (inactive).
For `COCC(=O)Nc1ccc2c(c1)C(=O)N(C)[C@H]1CC[C@@H](CC(=O)NCCCN(C)C)O[C@@H]1CO2`, the “activity change, negative = cytotoxicity” value was 15.3% (inactive).
With `CN1C(=O)c2cc(NC(=O)C3CCOCC3)ccc2OC[C@H]2O[C@H](CC(=O)NCc3ccc4c(c3)OCO4)CC[C@@H]21` the “activity change, negative = cytotoxicity” value was 128% (inactive).
For `CNC(=O)C[C@H]1CC[C@@H]2[C@H](COc3ccc(NC(=O)Nc4cccc(F)c4)cc3C(=O)N2C)O1`, the “activity change, negative = cytotoxicity” value was 93.1% (inactive).
For `C[C@H](CO)N1C[C@H](C)[C@H](CN(C)C(=O)Nc2cccc3ccccc23)Oc2ncc(C#Cc3ccc(C(F)(F)F)cc3)cc2C1=O`, the “activity change, negative = cytotoxicity” value was -12.7% (inactive).
For `COc1cccc(NC(=O)Nc2ccc3c(c2)C(=O)N(C)[C@@H]2CC[C@H](CC(=O)O)O[C@H]2CO3)c1`, the “activity change, negative = cytotoxicity” value was 90.2% (inactive).
With `CC(C)NC(=O)N(C)C[C@H]1Oc2cc(C#C[C@H](C)O)ccc2S(=O)(=O)N([C@@H](C)CO)C[C@H]1C` the “activity change, negative = cytotoxicity” value was 70.4% (inactive).
With `CCNC(=O)C[C@@H]1CC[C@H]2[C@@H](COc3ccc(NC(=O)c4ccc(C(F)(F)F)cc4)cc3C(=O)N2C)O1` the “activity change, negative = cytotoxicity” value was 65.7% [at 23.5 µM] (inactive).
With `C/C=C/c1ccc([C@@H]2[C@@H](CO)N(C(C)=O)[C@H]2CN(C(=O)COC)C(C)C)cc1` the “activity change, negative = cytotoxicity” value was -3.91% (inactive).
With `CCN(C[C@@H]1[C@@H](c2ccccc2)[C@@H](CO)N1S(C)(=O)=O)C(=O)C1CC1` the “activity change, negative = cytotoxicity” value was 135% (inactive).
For `CCNC(=O)Nc1ccc2c(c1)C(=O)N(C)[C@H]1CC[C@H](CC(=O)NCCOC)O[C@@H]1CO2`, the “activity change, negative = cytotoxicity” value was -18.8% (inactive).
With `C/C=C/c1ccc([C@@H]2[C@@H](CNC(=O)c3ccncc3)N(C(=O)CC)[C@H]2CO)cc1` the “activity change, negative = cytotoxicity” value was 101% (inactive).
With `CO[C@@H]1CN(C)C(=O)c2ccc(NS(=O)(=O)c3cccc(F)c3)cc2OC[C@@H](C)NC[C@H]1C` the “activity change, negative = cytotoxicity” value was -41.8% (inactive).
For `C/C=C/c1ccc([C@@H]2[C@@H](CO)N[C@@H]2CN(C(=O)C2CCCC2)C(C)C)cc1`, the “activity change, negative = cytotoxicity” value was 15.4% (inactive).
In the case of `CNC(=O)C[C@@H]1CC[C@@H]2[C@H](COc3ccc(NC(=O)c4cccc(OC)c4)cc3C(=O)N2C)O1`, the “activity change, negative = cytotoxicity” value is reported as 69.2% (inactive).
For `O=C(Nc1ccccc1)N1CCCCN2[C@@H](CO)[C@H](c3ccc(C4=CCCCC4)cc3)[C@@H]2C1`, the “activity change, negative = cytotoxicity” value was -74% (inactive).
With `CN1C(=O)c2cc(NC(=O)c3ccc(F)cc3)ccc2OC[C@@H]2O[C@@H](CC(=O)O)CC[C@@H]21` the “activity change, negative = cytotoxicity” value was 121% (inactive).
For `N#Cc1cccc(NC(=O)Nc2cccs2)c1`, the “activity change, negative = cytotoxicity” value was 96.1% (inactive).
In the case of `C[C@H]1CN([C@@H](C)CO)C(=O)c2cc(C#Cc3cccnc3)cnc2O[C@H]1CN(C)S(=O)(=O)c1ccccc1F`, the “activity change, negative = cytotoxicity” value is reported as 38.2% (inactive).
In the case of `CCC(=O)N1[C@H](CO)[C@H](c2ccccc2)[C@@H]1CN(CC)C(=O)c1ccccc1`, the “activity change, negative = cytotoxicity” value is reported as 138% [at 23.5 µM] (inactive).
In the case of `COc1cccc(CNC(=O)C[C@@H]2CC[C@@H]3[C@@H](COc4ccc(NC(C)=O)cc4C(=O)N3C)O2)c1`, the “activity change, negative = cytotoxicity” value is reported as 111% (inactive).
With `COc1cccc(-c2nc(NCCN3CCOCC3)c3ccccc3n2)c1O` the “activity change, negative = cytotoxicity” value was 61.8% (inactive).
For `CC(=O)N1[C@@H](CO)[C@@H](c2ccccc2)[C@@H]1CNC(=O)CN1CCOCC1`, the “activity change, negative = cytotoxicity” value was -30.7% (inactive).
For `C/C=C/c1ccc([C@@H]2[C@@H](CO)N(C(C)=O)[C@@H]2CN(C)C(=O)c2ccccn2)cc1`, the “activity change, negative = cytotoxicity” value was 203% (inactive).
For `C=CCNC(=S)NNC(=O)c1cccn(Cc2ccc(Cl)c(Cl)c2)c1=O`, the “activity change, negative = cytotoxicity” value was 5.3% (inactive).
With `COCC(=O)NC[C@H]1N[C@H](CO)[C@H]1c1ccc(C2=CCCC2)cc1` the “activity change, negative = cytotoxicity” value was 55.1% (inactive).
In the case of `O=c1c2cc(N3CCOCC3)ccc2[nH]c(=S)n1CCCN1CCCC1`, the “activity change, negative = cytotoxicity” value is reported as 25.1% (inactive).
For `CN1C(=O)c2cc(NC(=O)c3cccs3)ccc2OC[C@@H]2O[C@@H](CC(=O)N3CCOCC3)CC[C@H]21`, the “activity change, negative = cytotoxicity” value was 115% [at 23.5 µM] (inactive).
For `CCS(=O)(=O)Nc1ccc2c(c1)C(=O)N(C)[C@@H]1CC[C@@H](CC(=O)NCCCN3CCOCC3)O[C@@H]1CO2`, the “activity change, negative = cytotoxicity” value was 147% (inactive).
With `C/C=C/c1ccc2c(c1)O[C@H](CN(C)C(=O)NCCC)[C@H](C)CN([C@@H](C)CO)S2(=O)=O` the “activity change, negative = cytotoxicity” value was 152% (inactive).
In the case of `COCC(=O)N(C)C[C@H]1Oc2cc(-c3ccc(C#N)cc3)ccc2S(=O)(=O)N([C@H](C)CO)C[C@H]1C`, the “activity change, negative = cytotoxicity” value is reported as 113% (inactive).
For `C[C@H]1CN([C@@H](C)CO)S(=O)(=O)c2ccc(C3=CCCC3)cc2O[C@H]1CN(C)Cc1cccnc1`, the “activity change, negative = cytotoxicity” value was -21.6% (inactive).
